Results published in PubChem BioAssay (NCI).
Compounds without any hit were thinned out: in the full panel of roughly 79,000, 15% have a hit. The source made the active and inactive calls. No stated cut-off is given here; in the data, active means growth inhibition above about 70%; inactive means the rest.

Columns and labels:
[1] = NCI Yeast Anticancer Drug Screen. Data for the rad50 strain (AID 155);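 further: 0% = growth of vehicle-only cultures of the same strain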; details: S. cerevisiae rad50 strain growth inhibition; at 50.0 µM; stronger effect = higher value
Procedure, shortened: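 Relative growth inhibition (compound vs vehicle) was measured in yeast with a defined repair-gene alteration.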

[2] = NCI Yeast Anticancer Drug Screen. Data for the mec2-1 strain (AID 157); details: S. cerevisiae mec2-1 strain, at 50.0 µM, stronger effect = higher value
Procedure, shortened: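 mec2-1 yeast strain, carrying an alteration in DNA damage repair or cell cycle control, was exposed to compounds; growth inhibition was measured relative to vehicle-treated controls.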

[3] = NCI Yeast Anticancer Drug Screen. Data for the sgs1 mgt1 strain (AID 161);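 further: 0% = growth of cultures given vehicle only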; details: S. cerevisiae sgs1 mgt1 strain, at 50.0 µM, stronger effect = higher value
Procedure, shortened: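 Percent growth inhibition was derived by comparing compound-exposed mutant yeast with vehicle-exposed cultures. The strain carries alterations in DNA damage repair.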

[4] = NCI Yeast Anticancer Drug Screen. Data for the cln2 rad14 strain (AID 165);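 further: 0% = growth equal to vehicle treated cultures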; details: S. cerevisiae cln2 rad14 strain, at 50.0 µM, stronger effect = higher value
Procedure, shortened: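 Yeast carrying cln2 and rad14 alterations (cell cycle control and DNA damage repair) were exposed to compounds. Growth inhibition was measured against vehicle-treated controls.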

[5] = NCI Yeast Anticancer Drug Screen. Data for the bub3 strain (AID 167); details: S. cerevisiae bub3 mutant strain, at 50.0 µM, stronger effect = higher value
Procedure, shortened: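 Screening used yeast with an engineered genetic alteration affecting cell cycle control. Compound-exposed cultures were compared with vehicle cultures, and reduced growth was taken as inhibition.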

[6] = NCI Yeast Anticancer Drug Screen. Data for the mlh1 rad18 strain (AID 175); details: S. cerevisiae mlh1 rad18 strain growth inhibition; at 50.0 µM; stronger effect = higher value
Procedure, shortened: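 Growth inhibition of the yeast strain was measured after compound exposure and expressed relative to vehicle-treated controls. The strain carries defined defects in DNA damage repair.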

Measured: growth inhibition

Cc1c(N/C=C(\C#N)C(=O)c2ccc(Cl)cc2)c(=O)n(-c2ccccc2)n1C
inactive: [1] -8.15% | [2] 6.6% | [3] -7.25% | [4] 27.2% | [5] 2.35% | [6] 30.9%

C\C(=C/C(=N/N=C\c1ccccc1O)c1ccccc1)c1ccccc1
inactive: [1] 13.8% | [2] 10.9% | [3] -4.45% | [4] -3.5% | [5] 5.6% | [6] 5.15%

O=C(O)c1cc(Br)c(O)cc1O
inactive: [1] -11.4% | [2] -17.6% | [3] -3.35% | [4] 9.35% | [5] -5.25% | [6] 7%

c1cc2cc(c1)CNCCNCCNCc1cccc(c1)CNCCNCCNC2
inactive: [1] -22.4% | [2] -17.4% | [3] -30.6% | [4] 16.9% | [5] 6% | [6] -2.9%

CCCCCC(=O)C(C)C1(C(=O)OC)NC(=S)NC(=O)C1C#N (stereo not given)
inactive: [1] 16.8% | [2] 14.8% | [3] 13.1% | [4] 12.4% | [5] -1.9% | [6] 17.4%

c1ccc2c(c1)CCc1ccccc1N2
inactive: [1] 1.65% | [2] 13.8% | [3] -28.9% | [4] 6.45% | [5] 15.1% | [6] -3.4%

Cc1ccc(S(=O)(=O)Oc2cc(-c3ccccc3)nc3ccccc23)cc1
inactive: [1] 5.35% | [2] -7.25% | [3] 2.95% | [4] 11.7% | [5] 27.6% | [6] 9.85%

COC(=O)Cc1[nH]c(C(=O)OC)c(C)c1C(=O)OC
inactive: [1] -6.7% | [2] -7.45% | [3] -3.15% | [4] -21.1% | [5] -6.95% | [6] -2.2%

C=C1c2nc3ccccc3n2C=C(c2ccccc2)N1c1ccc([N+](=O)[O-])cc1
inactive: [1] 8.05% | [2] 41.6% | [3] 3.75% | [4] 13.6% | [5] 22.4% | [6] 27.9%

Cn1c(-c2ccc(-c3cc(-c4cccs4)c(-c4cccs4)n3C)cc2)cc(-c2cccs2)c1-c1cccs1
inactive: [1] 11.7% | [2] -15% | [3] 14.8% | [4] -16.9% | [5] 1.55% | [6] 17.8%

CC(C)CC(NC(=O)c1cc([N+](=O)[O-])cc([N+](=O)[O-])c1)C(=O)O (stereo not given)
inactive: [1] -2% | [2] -2.7% | [3] 16.1% | [4] 8.5% | [5] -41.2% | [6] -5.5%

C/C(=N\NC(N)=O)C(C)(C)O
inactive: [1] 26.8% | [2] 16.9% | [3] 7.7% | [4] 12.4% | [5] 11.5% | [6] 13.6%

N#C/C(=C\C=C\c1ccccc1)C(N)=O
inactive: [1] -57.8% | [2] -27.6% | [3] -27.4% | [4] -7.45% | [5] -51.5% | [6] -49.8%

CCCCc1c(O)nc(NCCCC(N)C(=O)O)[nH]c1=O (stereo not given)
inactive: [1] -9.55% | [2] -13.8% | [3] -7.2% | [4] -28.9% | [5] -4.6% | [6] -17.8%

O=C(O)CCCc1ccc(O)cc1
inactive: [1] 7.1% | [2] 11.7% | [3] 8.4% | [4] 10.7% | [5] -1.15% | [6] 20.3%

CN(C)c1ccc(C(=O)C2CCCCC2)cc1
inactive: [1] 29.1% | [2] 7.5% | [3] 13.6% | [4] -4.8% | [5] -5.2% | [6] 21.8%

COc1cc2c(c(OC)c1OC)-c1cccc(=O)cc1C(NC(C)=O)CC2 (stereo not given)
inactive: [1] -3.65% | [2] -14.2% | [3] -3.35% | [4] 8.9% | [5] -2.2% | [6] 21.1%

CC(C)CNc1ncnc2c1ncn2C
inactive: [1] -2.2% | [2] -4.85% | [3] -4% | [4] -18.9% | [5] 1.1% | [6] -0.25%

CC1CCC(C(C)C)C(NC(=O)c2cccnc2)C1 (stereo not given)
inactive: [1] 8.3% | [2] -7.45% | [3] -2.75% | [4] 13.9% | [5] 14.4% | [6] 8.75%

O=C(NCCc1c(-c2ccccc2)[nH]c2ccccc12)C1CCCCC1
inactive: [1] -10.6% | [2] 17.9% | [3] 32.6% | [4] -6.1% | [5] 30.9% | [6] -2.3%

CCCCCCCCCCCC(=O)N(CCCCCCCCCCC(=O)O)CC(O)C(O)C(OC1OC(CO)C(O)C(O)C1O)C(O)CO (stereo not given)
inactive: [1] 65.3% | [2] 12.8% | [4] 32.2% | [6] 20.3%
active: [3] 85.8% | [5] 86.3%

Cc1ccc(NC(=O)Nc2ccc(Cl)cc2)c(C)c1
inactive: [1] -12.8% | [2] -6% | [3] 1.65% | [4] -28.6% | [5] 5.6% | [6] -0.65%

CCOc1nc(C(=O)O)cc2ccsc12
inactive: [1] 1.15% | [2] -6.2% | [3] 5.5% | [4] -48.1% | [5] -43.4% | [6] 0%

N=C1N=C(N)C(CCCOc2cc(Cl)ccc2Cl)(CCCOc2cc(Cl)ccc2Cl)C(N)=N1
active: [1] 99% | [2] 95.5% | [3] 97.4% | [4] 98.5% | [5] 98.9% | [6] 98%

CC(=O)Oc1ccc(C2CC(=O)N(CCN(C)C)C2=O)cc1 (stereo not given)
inactive: [1] 0.2% | [2] 30.2% | [3] -0.5% | [4] -6.35% | [5] 14.2% | [6] -2.1%

CC(=O)c1sc(Nc2nnc(-c3ccc(-c4nnc(Nc5nc(C)c(C(C)=O)s5)o4)cc3)o2)nc1C
inactive: [1] 3.15% | [2] -14.3% | [3] -25% | [4] 6.4% | [5] -3.05% | [6] 3.05%

CN1C(=O)C=C(C=Nc2ccc(-c3ccccc3)cc2)C2CCCCC21 (stereo not given)
inactive: [1] 0.85% | [2] -8.75% | [3] -8.05% | [4] 6.55% | [5] 11.5% | [6] 6.75%

COc1ccc(NC2CC(C)N(C(=O)c3ccccc3)O2)cc1 (stereo not given)
inactive: [1] -42.1% | [2] -37.2% | [3] -19.1% | [4] 12.3% | [5] -21.6% | [6] -19.2%

CC(C)=CCOc1cc(NC(=S)c2ccsc2C)ccc1Cl
inactive: [1] -40.6% | [2] -24.6% | [3] -34.1% | [4] -22.4% | [5] -19.1% | [6] -36.3%

CCS1=C2C(=O)CC(C)(C)CC2=Nc2ccccc21 (stereo not given)
inactive: [1] 7.2% | [2] -0.15% | [3] 18.9% | [4] -8.05% | [5] 17.9% | [6] -31.1%

Cc1cc(OCc2nnc3n2S(=O)(=O)c2ccccc2N3C)ccc1Cl
inactive: [1] 49.4% | [2] 2% | [3] -21.8% | [4] -0.75% | [5] -30.4% | [6] -22.4%

CCOC(=O)CCC(NC(=O)c1ccc(N=Cc2nc3ccccc3nc2-c2ccccc2)cc1)C(=O)OCC (stereo not given)
inactive: [1] 4.35% | [2] 0.95% | [3] 6.8% | [4] 14.5% | [5] 11.8% | [6] -7.7%

O=C(O)COc1ccc(C(=O)/C(SS/C(C(=O)c2ccc(OCC(=O)O)c(Cl)c2Cl)=C2\C=C(c3ccccc3Cl)SS2)=C2/C=C(c3ccccc3Cl)SS2)c(Cl)c1Cl
inactive: [1] -20.8% | [2] -29.1% | [3] -6.05% | [4] 7.05% | [5] -19.9% | [6] -27.1%

CCOc1ccc(NC(=O)Oc2ccc(-c3ccccc3)cc2)cc1
inactive: [1] 15.8% | [2] 33.5% | [3] 24.4% | [4] -12% | [5] 56.7% | [6] 48.1%

CCO/C([O-])=C(\C=N\S(=O)(=O)c1ccc(C)cc1)[n+]1ccc(C)cc1
inactive: [1] 13.8% | [2] 14.7% | [3] 12.2% | [4] -17.1% | [5] -4.2% | [6] 6.45%

CCCCCCC(=O)CC1(C(=O)OC)NC(=S)NC(=O)C1C#N (stereo not given)
inactive: [1] 18.1% | [2] 6.85% | [3] -1.55% | [4] -0.75% | [5] -9.55% | [6] 15.8%

CCON=C1C(C)(C)C(C)(C)C(C)(C)C1(C)C
inactive: [1] -13.4% | [2] 0.2% | [3] -24.6% | [4] 37.4% | [5] -16.1% | [6] -2.05%

O=C(CN1C(=O)NC(c2ccccc2)(c2ccccc2)C1=O)NCCN1CCOCC1
inactive: [1] -1.65% | [2] 3.9% | [3] -5.95% | [4] -1.6% | [5] -0.1% | [6] 26.1%

O=C1CN(CCCO)CC(=O)N2Cc3ccccc3CN12
inactive: [1] -8.95% | [2] 4.55% | [3] -18.7% | [4] -10% | [5] -6.85% | [6] -11.3%

CN(c1ccccc1Cl)S(=O)(=O)c1ccccc1[N+](=O)[O-]
inactive: [1] 5.15% | [2] -30.1% | [3] 31.2% | [4] -18% | [5] 38% | [6] 2.95%
